From PubChem BioAssay (NCI) come the findings set out here.

Each structure is given as a SMILES string. About 83,000 compounds went through this panel and 20% of them were active in at least one assay; those are over-represented in the sample as a whole.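 How to read the values: 0–100, growth inhibition (40 = 60% inhibited); 0, no net growth; -100 to 0, cell death (-40 = 40% of starting cells died; -100 = all dead).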 Values without a mark were called inactive. The source made the active and inactive calls.

The test concerns TK-10 renal. Briefly: NCI-60 one-dose screen, 48 h (100 = growth as untreated, 0 = no growth, -100 = all killed). As to conditions: 10 µM unless noted. On the procedure: Growth inhibition of the TK-10 human tumor cell line is measured as a screen for anti-cancer activity. Cells are grown in 96 well plates and exposed to the test compound for 48 hours. Compounds are tested at a single concentration, which is 10^-5 M for most compounds. The reported endpoint is percent growth (GI% or GIPRCNT), where numbers from 0 - 100% represent growth inhibition, and numbers from -100% - 0 represent cell death. For example, a value of 40 represents 60% growth inhibition. A value of 0 means no net growth occurred over the course of the experiment. A value of -40 indicates 40% of cells at the beginning of the experiment died by the end of the experiment. A value of -100 means all cells are dead at the end of the experiment.
NCI-60 Human Tumor Cell Lines Screen was performed using the standard one-dose NCI protocol, which is described in more detail at https://dtp.cancer.gov/discovery_development/nci-60/default.htm.
Compounds with GIPRCNT values below 10 were considered active. Activity score was based on GIPRCNT using the following formula: […]
Score is 0 for GIPRCNT values of 100 or above, 50 for GIPRCNT values of 0, and 100 for GIPRCNT values of -100.
In the case of `CC(Oc1ccc(C(=O)NS(=O)(=O)C(C)(C)C)cc1C(F)(F)F)c1ccc(Oc2ccccc2)cn1` (stereo not given), the growth is 79.7%.

With `CC[C@H](C)[C@@H]1NC(=O)[C@H](Cc2ccc(O)cc2)N(C)C(=O)[C@H](Cc2ccccc2)NC(=O)CN(C)C(=O)[C@@H]2CCCN2C(=O)[C@@H](Cc2ccccc2)N(C)C(=O)[C@H](CC(C)C)NC1=O`, the growth was 6.34% (active).

On to `C/C(=C(/c1ccccc1)c1ccc(OCC(O)CNCCN2CCOCC2)cc1)c1ccccc1` (stereo not given), for which the growth is 73.5%.

As to `COc1ccc2c(/C=C3/C(=O)NC(=S)NC3C)cc(=O)oc2c1` (stereo not given), the growth is 93.5%.

As for `O=C(O)c1cn(C2CC2)c2cc(N3CCN(C(=O)C[n+]4cccc5ccccc54)CC3)c(F)cc2c1=O`, the growth is 100%.

In the case of `COc1ccc(C(=O)c2cc(C)c(OC)c(C)c2)c(OC)c1O`, the growth is 58.5%.

As for `Cc1n[nH]c(C)c1-c1c(C)n[nH]c1C`, the growth is 13%.

Take `CC(=O)O[C@]1(C(C)=O)CC[C@H]2[C@@H]3C=C(Cl)C4=CC(=O)CC[C@]4(C)[C@H]3CC[C@@]21C`: the growth was 113%.

Consider `CCCCCOc1ccc(/C=N/Nc2cc(C)nc3ccc(Br)cc23)cc1`, for which the growth was 19.1%.

With `C[C@H]1[C@H](C)CC[C@]2(CO)CC[C@]3(C)C(=CC[C@@H]4[C@@]5(C)CCCNC(C)(C)[C@@H]5CC[C@]43C)[C@H]12`, the growth is 23%.

Consider `NC(=O)CN1CCN(c2ccccc2Cl)CC1`, for which the growth was 116%.

For `COc1cc(-c2nc3sccn3c2-c2ccnc(NCCNS(=O)(=O)c3ccc(F)cc3)n2)ccc1F`, the growth was 20.2%.

As to `O=C1Nc2ccccc2/C1=C\c1cccc(/C=C2/C(=O)Nc3ccccc32)n1`, the growth is -59.3% (active).

With `COc1ccc(Cn2nc3c(c2-c2cc(OC)c(OC)c(OC)c2)-c2oncc2CC3)cc1`, the growth is 96.2%.

With `CCOC(=O)Oc1c(OC)cc(C(=O)O[C@@H]2C[C@@H]3CN4CCc5c([nH]c6cc(OC)ccc56)[C@H]4C[C@@H]3[C@H](C(=O)OC)[C@H]2OC)cc1OC`, the growth was 99.7%.

Turning to `O=C(c1ccccc1)N1N=C(c2ccc(-n3ccc(C(F)(F)F)n3)cc2)CC1c1ccc[nH]1` (stereo not given), the growth is 80.8%.

Take `COc1ccc(-c2cnnc3c(-c4cccc(C(F)(F)F)c4)cnn23)cc1`: the growth is 21%.

Regarding `FC(F)(F)Oc1cccc(-c2cc(NCCCCCCNc3cc(-c4cccc(OC(F)(F)F)c4)nc4ccc(N5CCCC5)cc34)c3cc(N4CCCC4)ccc3n2)c1`, the growth is -89.7% (active).

For `O=C(OC(OC(=O)c1cc(Cl)cc(Cl)c1)c1cccc2ccccc12)c1ccccc1` (stereo not given), the growth is 90.7%.

Consider `N#Cc1c(NC(=O)c2cccc(Br)c2)sc2c1CCCC2`, for which the growth is 79.2%.

For `COc1ccc(C(=O)/C=C/c2cn(Cc3ccc(Cl)cc3)c3ccccc23)cc1`, the growth is 27.4%.

Consider `CCC(C)C(N)C(=O)NNc1n[nH]c(=S)n1N` (stereo not given), for which the growth was 104%.

Consider `CN(C)C(=O)c1cc2cnc(Nc3ccc(-c4csc5c(=O)cc(N6CCOCC6)oc45)cc3)nc2n1C1CCCC1`, for which the growth was -10% (active).

With `Nc1ccccc1NC(=O)c1ccc(CN2CCC/C(=C\c3cccc(Cl)c3)C2=O)cc1`, the growth was 4.89% (active).

In the case of `CCn1ccnc1C(=O)/C=C/c1ccc(CC(=O)Nc2ccc(F)cc2)cc1`, the growth was 66.3%.

Consider `COC(=O)CCCCCCCCC1(C)C=CC(C(C)O)=CC1` (stereo not given), for which the growth was 92.2%.

On to `C=C1C(=O)O[C@H]2[C@H]1CC/C(CNC(=O)/C=C/c1ccc(Br)cc1)=C\CC[C@@]1(C)O[C@@H]21`, for which the growth was -67.9% (active).

For `O=c1[nH]nc(-c2ccc(Br)cc2)cc1Cc1ccc(O)cc1`, the growth is 139%.

As to `COc1ccccc1N1CCN(C(=O)c2ccc3nc(NC(=O)c4ccc(NCCc5ccccc5)c([N+](=O)[O-])c4)sc3c2)CC1`, the growth is 110%.

For the compound `O=C1Nc2c(ccc(Cl)c2Cl)/C1=C/c1ccc(F)cc1`, the growth is 109%.

With `FC(F)(F)c1cccc(Oc2ccc(Nc3ncnc4ccc(OCCCN5CCOCC5)cc34)cc2Cl)c1`, the growth was 46%.

For the compound `Nc1ncc(C#Cc2cncc(NC(=O)c3cccc(C(F)(F)F)c3)c2)c2cccnc12`, the growth was 84.8%.

`O=C(Nc1sc2c(c1C(=O)O)CCCC2)c1cccc(C(F)(F)F)c1`: the growth was 105%.

Turning to `COc1cc(OC)c(/C=C/C(=O)c2ccc(Nc3ncnc4ccccc34)cc2)c(OC)c1`, the growth is -17.9% (active).

With `COc1ccc(/C=N/NC(=O)c2cccc3cc[nH]c23)cc1O`, the growth is 47.1%.

For the compound `COc1ccc(OC)c(/C=C/[C@H]2O[C@@H](C)[C@H](O)[C@@H]2O)c1`, the growth is 95.7%.

Consider `O=C(Nc1cccc(Cl)c1)Oc1c(Br)c(Br)c(Br)c(Br)c1Br`, for which the growth is 99.9%.

As for `O=C1Nc2c(ccc(Cl)c2Cl)/C1=C/c1ccc([N+](=O)[O-])cc1`, the growth was 103%.

With `Clc1ccc(C2CC(c3cccc(Nc4ccncc4)c3)=NN2c2ccccc2)cc1` (stereo not given), the growth is 57.4%.

Turning to `COc1ccc(Cl)cc1NC(=O)c1c(NC(=O)C(F)(F)C(F)(F)F)sc2c1CCCCC2`, the growth was 10.7%.
